The text below walks through data of PubChem BioAssay (NCATS).

For experiment [1] the following is noted: Ebola virus entry assay, green fluorescence channel.
The conditions of experiment [2]: Ebola virus entry assay, blue channel fluorescence.
For experiment [3] the following is noted: Ebola virus entry assay, green fluorescence channel. This is another data set of the same source.
For experiment [4] the following is noted: Ebola virus entry assay, ratio channel readout.
For experiment [5] the following is noted: Ebola virus entry assay, blue channel fluorescence. This is another data set of the same source.
For experiment [6] the following is noted: Ebola virus entry assay, ratio channel.
The conditions of experiment [7]: Ebola virus entry assay, reporter ratio channel; AC50: Channel type: primary unless noted; outcome: Channel type: primary unless noted.
The conditions of experiment [8]: Ebola virus entry reporter assay, green channel fluorescence. Background: Reporter assays use an easily measured gene product as a stand-in for the process of interest.
For experiment [9] the following is noted: Ebola virus entry cell assay, ratio channel.
Experiment [10] is described as follows: qHTS profiling of the MIPE4 collection as inhibitors of Plasmodium falciparum (3D7) proliferation (AID 743344).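 Further: scaled between DMSO vehicle wells and 0.29 µM artemisinin as full inhibition.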 As to conditions: P. falciparum 3D7 in erythrocytes, SYBR Green DNA fluorescence, 72 h; at 28.5 µM (top of the series) unless noted. Put shortly:
(§1)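 Parasite DNA was quantified by SYBR Green I fluorescence (ex 485, em 535 nm) after overnight lysis in saponin/Triton buffer at room temperature. Cultures at 0.3% parasitemia and 2.5% hematocrit were first exposed to compound for 72 h at 37 C; signals were normalised to artemisinin (0.29 uM) and vehicle wells.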

The nature of experiment [11]: qHTS profiling of the MIPE4 collection as inhibitors of Plasmodium falciparum (DD2) proliferation (AID 743345). The settings on record: P. falciparum Dd2 in erythrocytes, SYBR Green DNA, 72 h; at 28.5 µM (top of the series) unless noted. In outline:
as §1

Experiment [12] in a line: qHTS profiling of the MIPE4 collection as inhibitors of Plasmodium falciparum (HB3) proliferation (AID 743347).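 Further: plate controls were DMSO vehicle wells for no effect and artemisinin wells for full effect.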 As to conditions: P. falciparum HB3 in erythrocytes, SYBR Green DNA, 72 h; at 28.5 µM (top of the series) unless noted. In outline:
as §1
Background: Quantitative high-throughput screening tests each substance at several concentrations.

For experiment [13] the following is noted: Ebola virus entry assay, blue channel (ratio component).

For some assays here: Potency and affinity values are given separately. Calls of active or inactive are those of the source.
Wherever efficacy is given: 0% is about no effect.

As usually defined, the AC50 is the concentration giving half of the maximal activity seen. `Cc1c(O)cccc1C(=O)N[C@@H](CSc1ccccc1)[C@H](O)CN1C[C@H]2CCCC[C@H]2C[C@H]1C(=O)NC(C)(C)C`: the efficacy in experiment [1] was 83.4% (inactive). For the same compound, the compound was called inactive in experiment [2], in experiment [3], in [4], in [6], in [8] and in [9]. For the same compound, the AC50 in experiment [5] and in experiment [7] was 39.8 µM (active) throughout.
On to `NC(=O)C(c1ccccc1)(c1ccccc1)[C@@H]1CCN(CCc2ccc3c(c2)CCO3)C1`, for which the efficacy in experiment [1] is 91.3% (inactive). Further, the result in experiment [2], in experiment [3], in experiment [4] and in experiment [9] was inactive. In addition, the AC50 in experiment [5] is 39.8 µM (active); in [6], 31.6 µM (active); in experiment [7], 31.6 µM (active).
Consider `C=C1C[C@@H]2[C@H](CC[C@]3(C)C(=O)CC[C@@H]23)[C@@]2(C)C=CC(=O)C=C12`, for which the efficacy in experiment [1] is 112% (inactive). Besides, the compound was called inactive in [2], in [3] and in experiment [4]. In addition, the AC50 in [5] is 28.2 µM (active); in [6], 25.1 µM (active); in experiment [7], 25.1 µM (active); in [9], 15.8 µM (active).
Turning to `CCN(CC)CCOC(=O)C1(C2CCCCC2)CCCCC1`, the efficacy in experiment [1] was 45% (inactive). The compound was classed as inactive in [2], in experiment [3], in experiment [4] and in experiment [8]. Also, the AC50 was 12.6 µM (active) in experiment [5], 10 µM (active) in [6], 10 µM (active) in experiment [7] and 15.8 µM (active) in [9].
As for `CN1CCc2cccc3c2[C@H]1Cc1ccc(O)c(O)c1-3`, in [1], the efficacy was 61.6% (inactive). In addition, the result in experiment [2], in experiment [3], in experiment [4], in [8] and in experiment [9] was inactive. Besides, the AC50 in experiment [5], in experiment [6] and in experiment [7] was 28.2 µM (active) in each case.
Turning to `Cc1ccsc1C(=CCCN1CCC[C@@H](C(=O)O)C1)c1sccc1C`, the efficacy in experiment [1] was 57.2% (inactive). Further, the compound was called inactive in experiment [2], in [3], in experiment [4], in [8] and in experiment [9]. For the same compound, the AC50 in [5] was 35.5 µM (active); in experiment [6] it was 20 µM (active); in experiment [7] it was 20 µM (active).
On to `COc1cc(NCc2ccc3nc(N)nc(N)c3c2C)cc(OC)c1OC`, for which the efficacy in experiment [1] is 44.2% (inactive). For the same compound, the outcome in [2], in experiment [3], in experiment [4] and in [9] was inactive. The AC50 in experiment [5] is 35.5 µM (active); in experiment [6] it was 28.2 µM (active); in experiment [7], 28.2 µM (active).
In turn, `COc1cc2c(c(OC)c1OC)-c1ccc(OC)c(=O)cc1[C@@H](NC(C)=O)CC2` had a parasite growth, % of DMSO control in experiment [10] of 34.7%. The compound also gave a parasite growth remaining, % of DMSO control (lower = more inhibition) in [11] of 78.8%. Besides, in experiment [12], the growth, % of control worked out at 35.4%. For the same compound, the efficacy in experiment [1] was -81.3% (inactive). The AC50 in [2] is 0.316 µM (active); in experiment [4], 0.32 µM (active); in [5] it was 22.4 µM (active); in [6], 0.316 µM (active); in [9] it was 0.316 µM (active). The compound was classed as inactive in [3] and in [13]. For the same compound, the outcome in [7] is “inactive [Channel type: confirmation]”.
Take `CCN(CC)CCNC(=O)c1c(C)[nH]c(/C=C2\C(=O)Nc3ccc(F)cc32)c1C`: the efficacy in experiment [1] was -131% (inactive). The AC50 in experiment [2] was 3.55 µM (active); in experiment [4] it was 3.17 µM (active); in [5], 1 µM (active); in [6], 0.708 µM (active); in [9] it was 3.16 µM (active). For the same compound, the result in experiment [3] was inactive. Moreover, the outcome in experiment [7] was “inactive [Channel type: confirmation]”.
On to `Cc1ccc(NC(=O)c2ccc(CN3CCN(C)CC3)cc2)cc1Nc1nccc(-c2cccnc2)n1`, for which, in experiment [1], the efficacy was 71.5% (inactive). The outcome in experiment [2], in [3], in experiment [4] and in [8] was inactive. Also, the AC50 in experiment [5] was 22.4 µM (active); in experiment [6] it was 12.6 µM (active); in [7], 12.6 µM (active); in experiment [9] it was 28.2 µM (active).
In the case of `COc1cc2ncnc(Nc3ccc(F)c(Cl)c3)c2cc1OCCCN1CCOCC1`, in [1], the efficacy is 41.5% (inactive). The AC50 in [2] was 15.8 µM (active); in [5], 2.82 µM (active); in [6] it was 2.51 µM (active); in experiment [7], 2.51 µM (active); in experiment [9] it was 15.8 µM (active). For the same compound, the outcome in [3], in experiment [4] and in experiment [8] was inactive.
For the compound `CCCNCC(O)COc1ccccc1C(=O)CCc1ccccc1` (configuration not stated), the efficacy in experiment [1] is 86.9% (inactive). In addition, the AC50 was 11.2 µM (active) in experiment [2]; 8.92 µM (active) in [4]; 8.91 µM (active) in [5]; 7.94 µM (active) in [6]; 8.91 µM (active) in experiment [9]. Moreover, the compound was called inactive in experiment [3] and in experiment [13]. In addition, the outcome in experiment [7] was “inactive [Channel type: confirmation]”.
As to `CN1CCN(C2=Nc3cc(Cl)ccc3Nc3ccccc32)CC1`, the efficacy in [1] is 95.2% (inactive). The call in experiment [2], in [3], in experiment [4], in [8] and in [9] was inactive. Further, the AC50 is 15.8 µM (active) in experiment [5], 14.1 µM (active) in experiment [6] and 14.1 µM (active) in experiment [7].
Regarding `CN(C)CCC=C1c2ccccc2CCc2ccccc21`, in [1], the efficacy is 121% (inactive). The AC50 in experiment [2] is 11.2 µM (active); in experiment [5], 8.91 µM (active); in experiment [6], 7.94 µM (active); in experiment [7] it was 7.94 µM (active); in experiment [9] it was 11.2 µM (active). For the same compound, the compound was called inactive in experiment [3], in [4] and in [8].
`COC(=O)C1=C(C)NC(C)=C(C(=O)OCCN(C)Cc2ccccc2)C1c1cccc([N+](=O)[O-])c1` (configuration not stated): the efficacy in experiment [1] was -75% (inactive). For the same compound, the compound was called inactive in [2], in [3], in experiment [4] and in experiment [8]. The AC50 in experiment [5] is 12.6 µM (active); in experiment [6], 10 µM (active); in [7], 10 µM (active); in experiment [9], 28.2 µM (active).
For the compound `O=C1c2cccc3c2[C@H](CCC3)CN1[C@@H]1CN2CCC1CC2`, the efficacy in experiment [1] was 37.7% (inactive). Besides, the compound was called inactive in experiment [2], in [3], in experiment [4], in experiment [8] and in [9]. The figures for the concentration at half-maximal activity (AC50) in experiment [5], in experiment [6] and in experiment [7] were 20 µM (active), 28.2 µM (active) and 28.2 µM (active), respectively.
As to `COC(=O)Nc1nc2ccc(C(=O)c3ccccc3)cc2[nH]1`, the efficacy in [1] is 81.3% (inactive). Moreover, the AC50 in [2] was 5.62 µM (active); in [5], 1.41 µM (active); in experiment [6] it was 1.26 µM (active); in experiment [7], 1.26 µM (active); in experiment [9], 5.62 µM (active). The call in experiment [3], in experiment [4] and in experiment [13] was inactive.
